system: HFF; experiment: cell viability relative to DMSO control; higher = less cytotoxic; conditions: 1 µM; 72 h
Protocol: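 Single-dose cytotoxicity screen of the MMV Pandemic Response Box at 1 uM on human foreskin fibroblasts (HFF), 72 h at 37 C. Viability measured by MTT (OD 550 nm) and normalised to the DMSO control (% survival).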

Going from `Cc1nc(-c2ccc(C3N(C)c4ccc(F)cc4C(=O)N3c3ccccc3)s2)cs1` (configuration not stated) to `CC1CN(c2ncnc3c2c(-c2ccccc2)cn3-c2ccc(F)cc2)CC(C)O1` (configuration not stated), the cell viability rises from 65.2% to 75.3%.

Going from `Oc1cc(-c2cccc3ccccc23)[nH]n1` to `c1ccc(Cn2c(-c3ccccn3)nc3ccccc32)cc1`, the cell viability falls from 66.8% to 63.2%.

Compared with `O=C(CCc1ccc2c(c1)OCO2)NCc1ccc(-c2ccccc2F)cc1`, `COc1ccc2c(c1)cc(CNC(=O)c1cc3ccccc3o1)n2CC(=O)O` is lower in cell viability: 65.7% for the first, 62.5% for the second.

Going from `CCCCC(CC)CNC(=N)NC(=N)NCCCCCCNC(=N)NC(=N)NCC(CC)CCCC` (configuration not stated) to `CCOC(=O)/C=C/[C@H](C[C@@H]1CCNC1=O)NC(=O)[C@@H](CC(=O)[C@@H](NC(=O)c1cc(C)on1)C(C)C)Cc1ccc(F)cc1`, the cell viability rises from 63.4% to 73.2%.

Going from `C[C@@H](O)[C@H](N)C(=O)NS(=O)(=O)c1cccc(-c2ccc3[nH]ncc3c2)c1` to `O=S(=O)(Nc1ccc(-n2cccc2)cc1)c1ccc(Cl)c(Cl)c1`, the cell viability rises from 63.3% to 64.5%.

Going from `Nc1nc2c(Cc3cccnc3)c[nH]c2c(=O)[nH]1` to `Nc1cc(-c2nc3ccccc3[nH]2)n[nH]c1=O`, the cell viability rises from 65.2% to 67.1%.

First: CO/N=C(\C(=O)N[C@@H]1C(=O)N2C(C(=O)OCOC(=O)C(C)(C)C)=C(/C=C\c3scnc3C)CS[C@H]12)c1csc(N)n1
Second: Cc1cc(C)n2nc(C(=O)NS(=O)(=O)c3c(C)cccc3OC(F)(F)F)nc2n1
The cell viability of the first is lower: 66% for the first, 72.2% for the second.

Compared with `COc1ccc(C)cc1NC(=O)c1ccc(S(=O)(=O)N2CCCCC2)cc1`, `N=c1n(CCN2CCCCC2)c2ccccc2n1CC(O)COc1ccc(Cl)cc1Cl` (configuration not stated) is higher in cell viability: 76.4% for the first, 81.4% for the second.

Compared with `Nc1nc(=O)[nH]cc1F`, `Nc1nc2c(ncn2COC(CO)CO)c(=O)[nH]1` is higher in cell viability: 64.8% for the first, 68.6% for the second.

Going from `CCc1nc(N)nc(N)c1C#CCc1ccccc1` to `C[C@@H](NC(=O)c1ccccc1-c1ccccc1)B(O)O`, the cell viability falls from 69.3% to 59.6%.

First: OB1OCc2cc(Cl)ccc21
Second: O=[N+]([O-])/C(Br)=C/c1ccc(Br)o1
The cell viability of the first is higher: 68.1% for the first, 63.2% for the second.

Going from `[N-]=[N+]=N[C@H]1C[C@H](n2ccc(=O)[nH]c2=O)O[C@@H]1CO` to `Nc1nc(F)nc2c1ncn2[C@H]1O[C@@H](CO)[C@H](O)[C@@H]1O`, the cell viability falls from 69.1% to 65%.

Compared with `Cc1c(N)cccc1Cn1ccc(OCCc2cccs2)cc1=O`, `CCOc1noc2cc(OCCC3CCN(c4ccc(C)nn4)CC3)ccc12` is lower in cell viability: 60.5% for the first, 53% for the second.

Compared with `CNC(=O)C1O[C@@H](n2cnc3c(NCc4cccc(I)c4)nc(Cl)nc32)[C@H](O)[C@@H]1O` (some centres not stated), `CNCC(=O)OCc1cccnc1N(C)C(=O)OC(C)[n+]1cnn(C[C@](O)(c2cc(F)ccc2F)[C@@H](C)c2nc(-c3ccc(C#N)cc3)cs2)c1` (some centres not stated) is lower in cell viability: 61.2% for the first, 60.6% for the second.

First: Nc1nc2c(ncn2/C=C2/CC2(CO)CO)c(=O)[nH]1
Second: O=[N+]([O-])c1cn(Cc2nc(O)nc(O)c2Br)cn1
The cell viability of the first is lower: 63.8% for the first, 70.3% for the second.

Going from `O=c1[nH]c(=O)n(Cc2cccc(Oc3ccccc3)c2)cc1Nc1ccccc1` to `NS(=O)(=O)c1ccc(NC(=O)NC(c2ccccc2)c2ccccc2)cc1`, the cell viability rises from 63.8% to 72.8%.

First: CC[C@@H]1C(=O)OC[C@@H]1Cc1cncn1C
Second: O=C(c1nc2c(C(F)(F)F)cc(C3CC3)cn2c1Cl)N1CCN([C@H]2CC[C@H](O)CC2)C(=O)C1
The cell viability of the first is higher: 62.8% for the first, 61.7% for the second.

First: FC(F)(F)c1cc(C(F)(F)F)c2ccc3nc(-c4nnco4)cn3c2n1
Second: Fc1ccc(-n2cc(Cn3c(-c4cccc(F)c4)nc4ccccc43)nn2)cc1
The cell viability of the first is lower: 67.3% for the first, 71.1% for the second.

For `Nc1nc(NC2Cc3ccc(F)cc3C2)nc(N2CCCCC2)n1` (configuration not stated), the cell viability was 72.4%.

Source: the supplement of paper PMC10941209
